# From PubChem BioAssay
# Values joined by “and” are separate entries in the source; they are usually repeats but may differ in a detail not shown here. Equal entries are not always repeated. Results filed as inconclusive are left out. Some structures have more than one record in an assay (separate samples or runs), and their calls can disagree. Active and inactive are the calls of the source.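 How the source made its calls, unless noted: active means compounds whose cell count with miR-34 switched on is under 0.7 times the count with it off; inactive means the rest.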
# Columns and labels:
# [1] = Wnt pathway potentiators raising nuclear beta-catenin – imaging, WNT3A-conditioned medium, mouse C2C12, NPC library, primary screen (AID 1117326; in the data active means nuclear beta-catenin stimulation mostly above about 4.2%, no sharp cut-off; inactive means mostly below about 10%; further: reference of the scale not given here); conditions: stronger effect = higher value
# [2] = stimulators of insulin release from INS-1E, primary screen, cell-based, 5 mM glucose, NPC library (AID 1117329;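 active means compound raises insulin release from rat beta cells at 5 mM glucose, no numeric limit stated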; further: reference of the scale not given here); conditions: rat INS-1E insulin secretion, at 10 µM, stronger effect = higher value
# [3] = growth inhibition of GSK3B-pretreated HCT116 cells – cell-based, CellTiter-Glo, 0.2 to 20 µM (AID 1117336;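 active means compounds lowering colon cancer cell viability after pretreatment blocking the GSK3B kinase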); conditions: HCT116 viability after GSK3B inhibitor, at 20 µM, stronger effect = higher value
# [4] = inhibition of endothelial tube formation, primary screen, imaging, VEGF stimulated, CD31 staining, tube area, NPC library (AID 1117340;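 active means compound that reduces growth-factor-driven endothelial tube area in a mixed cell culture, no cutoff stated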); conditions: VEGF-stimulated ADSC/ECFC co-culture, at 10 µM, stronger effect = higher value
# [5] = GLP1 release stimulators, primary, NCI-H716, NPC library (AID 1117341;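 active means compound raises GLP1 secretion from the human gut endocrine cells, with no numeric limit stated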; further: reference of the scale not given here); conditions: NCI-H716 cells, at 10 µM, stronger effect = higher value
# [6] = HCT116 colon cancer cell growth inhibition, primary screen, CellTiter-Glo luminescence, NPC library (AID 1117342;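 active means compounds that lower survival of HCT116 colon cancer cells in the luminescence readout, no numeric limit stated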); conditions: at 20 µM (top of the series)
# [7] = reduced SW480 viability measured with CellTiter-Glo, NPC library, primary (AID 1117343;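 active means compounds that lower viability of the colon cancer cells in the luminescence readout, with no numeric limit stated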); conditions: CellTiter-Glo luminescence; at 20 µM (top of the series) unless noted
# [8] = NPC library primary testing for decreased DLD-1 cell viability via CellTiter-Glo (AID 1117346;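 active means compounds that lower survival of DLD-1 colon cancer cells in the luminescence readout, no cutoff given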); conditions: DLD-1 viability, CellTiter-Glo luminescence; at 20 µM (top of the series)
# [9] = tested on: Aerobactin synthetase IucA (Klebsiella pneumoniae); assay: inhibition of K. pneumoniae IucA enzyme – biochemical, Tocris library, absorbance (AID 1345561; call rule not given here;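 further: 100% = enzyme without compound and 0% = no enzyme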); conditions: purified IucA enzyme assay, absorbance (OD) read-out; stronger effect = lower value;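 tested at 8 µM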
# [10] = viability loss with induced miR-34 in A549 – imaging, A549 dox-inducible miR-34, nuclei and caspase counts, primary screen (AID 1347080); conditions: A549 miR-34 inducible, Hoechst nuclei count, 48 h
# [11] = galactose survival enhancers in mitochondrial complex I cybrids – cell-based, galactose medium, ATP luminescence, primary screen (AID 1645843;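 active means z-score of at least 1.8 in each of two replicates, scored against plate mean and spread of sample wells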;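 further: positive z means more ATP and so rescue of galactose-driven cybrid death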); conditions: complex I mutant cybrid cells, 72 h, stronger effect = higher value
# [12] = viability loss in pontine glioma line – cell-based, SU-DIPG-XVII, MIPE5.0, CellTiter-Glo, qHTS, dose response (AID 1347060; cut-off not given, nearly all actives have AC50 up to about 26 µM); conditions: CellTiter-Glo ATP luminescence
# [13] = viability loss in pontine glioma line – cell-based, SU-DIPG-XIII, MIPE4.0, CellTiter-Glo, qHTS, dose response (AID 1347061; cut-off not given, nearly all actives have AC50 up to about 37 µM;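 further: cells exposed to compound for 48 hours before readout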); conditions: CellTiter-Glo ATP luminescence
# [14] = growth inhibition of DIPG cells – cell-based, MIPE5.0 library, qHTS (AID 1347068; cut-off not given, nearly all actives have IC50 up to about 30 µM); conditions: SU-DIPG-XXV viability
# [15] = P. berghei load reduction in hepatocytes – cell-based, HepG2, luciferase luminescence, HepG2 viability, primary screen (AID 624349; in the data active means parasite load remaining mostly below about 12%, no sharp cut-off; inactive means mostly above about 10%;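 further: 100% = mean of DMSO negative control wells on the same plate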); conditions: P. berghei liver stage in HepG2, luciferase luminescence, concentration not given here; parasite load remaining: stronger effect = lower value; viability: measured here: HepG2 viability without parasites
# [16] = MELAS cybrid and Rieske KO viability enhancers – cell-based, MELAS cybrids, Rieske KO mouse fibroblasts, CellTiter-Glo, primary screen (AID 1508586;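 active means mean z-score across replicates of 1.96 or higher in either the MELAS or the Rieske mutant cell line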;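 further: z relative to plate mean and SD of compound and empty wells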); conditions: low glucose
# [17] = stronger effect = lower value, cell number ratio, induced over uninduced
# [18] = measured here: relative caspase fold change +Dox/-Dox
# [19] = measured here: total cells with miR-34 induction, stronger effect = lower value
# [20] = measured here: total cells without miR-34 induction
# [21] = MELAS cybrid survival, CellTiter-Glo 48 h, stronger effect = higher value
# [22] = Rieske KO mouse fibroblast survival, CellTiter-Glo 72 h
smiles,measurement,setting,value
c1cc(CN2CCCCC2)cc(OCCCNc2nc3ccccc3s2)c1,nuclear beta-catenin stimulation,[1]; at 10 µM,3.6% (inactive)
same,nuclear beta-catenin stimulation,"[1]; stimulation, at 2 µM",0.7%
same,insulin secretion stimulation,[2],32.8% (active)
same,viability decrease,[3],29.5% (inactive)
same,tube area decrease,[4],22.6% (inactive)
same,GLP1 secretion stimulation,[5],0.5% (inactive)
same,inhibition of viability,[6],53.3% (active)
same,viability decrease (inhibition),[7],-462% (inactive)
same,viability decrease (inhibition),[8],58.6% (active)
same,remaining activity,[9],120% (inactive)
same,fold change,[10]; [17],1.11 (inactive) and 0.901 (inactive)
same,fold change,[10]; [18],0.913 and 0.9
same,cell count,[10]; [19],7430 and 7110
same,cell count,[10]; [20],6660 and 7890
same,z-score,[11],-1.34 (inactive) and -0.8 (inactive)
O=c1[nH]c2cc(C(F)(F)F)c(N3CCOCC3)cc2n(CP(=O)(O)O)c1=O,nuclear beta-catenin stimulation,[1]; at 10 µM,1.2% (inactive)
same,nuclear beta-catenin stimulation,"[1]; stimulation, at 2 µM",-0.5%
same,insulin secretion stimulation,[2],0.85% (inactive)
same,viability decrease,[3],17.9% (inactive)
same,tube area decrease,[4],-10.1% (inactive)
same,GLP1 secretion stimulation,[5],1% (inactive)
same,inhibition of viability,[6],6.1% (inactive)
same,viability decrease (inhibition),[7],-13.4% (inactive)
same,viability decrease (inhibition),[8],1.2% (inactive)
same,remaining activity,[9],126% (inactive)
same,fold change,[10]; [17],0.942 (inactive)
same,fold change,[10]; [18],1.52
same,cell count,[10]; [19],9280
same,cell count,[10]; [20],9850
same,z-score,[11],0.07 (inactive)
COC(=O)[C@@H]1CC2=CC(=O)CC[C@]2(C)[C@@]23O[C@@H]2C[C@@]2(C)[C@@H](CC[C@@]24CCC(=O)O4)[C@H]13,nuclear beta-catenin stimulation,[1]; at 10 µM,-0.1% (inactive)
same,nuclear beta-catenin stimulation,"[1]; stimulation, at 2 µM",1.3%
same,insulin secretion stimulation,[2],-0.55% (inactive)
same,viability decrease,[3],-0.7% (inactive)
same,tube area decrease,[4],23.1% (inactive)
same,GLP1 secretion stimulation,[5],-1.5% (inactive)
same,inhibition of viability,[6],-5.5% (inactive)
same,viability decrease (inhibition),[7],24.4% (inactive)
same,viability decrease (inhibition),[8],-7.2% (inactive)
same,remaining activity,[9],96.4% (inactive)
same,outcome,[12],inactive
same,outcome,[13],inactive
same,outcome,[14],inactive
same,fold change,[10]; [17],0.96 (inactive)
same,fold change,[10]; [18],1.45
same,cell count,[10]; [19],9220
same,cell count,[10]; [20],9600
same,z-score,[11],-0.005 (inactive)
CCOC(=O)c1cnc2c(cnn2CC)c1NN=C(C)C,parasite load remaining,[15],33.1% (inactive)
same,viability,[15],68.5%
same,nuclear beta-catenin stimulation,[1]; at 10 µM,-1.1% (inactive)
same,nuclear beta-catenin stimulation,"[1]; stimulation, at 2 µM",1.4%
same,insulin secretion stimulation,[2],5.8% (inactive)
same,viability decrease,[3],-110% (inactive)
same,tube area decrease,[4],-6% (inactive)
same,GLP1 secretion stimulation,[5],0.7% (inactive)
same,inhibition of viability,[6],29.6% (inactive)
same,viability decrease (inhibition),[7],21.1% (inactive)
same,viability decrease (inhibition),[8],27.5% (inactive)
same,remaining activity,[9],115% (inactive)
same,fold change,[10]; [17],1 (inactive) and 0.89 (inactive) and 0.857 (inactive)
same,fold change,[10]; [18],1.06 and 0.8 and 1.84
same,cell count,[10]; [19],7810 and 7710 and 8880
same,cell count,[10]; [20],7780 and 8670 and 10400
same,z-score,[16]; [21],1.91
same,z-score,[16]; [22],2.39
same,z-score,[11],1.13 (inactive) and 2.63 (active) and 1.51 (inactive)
CN(C(=O)c1c(O)c2ccccc2n(C)c1=O)c1ccccc1,nuclear beta-catenin stimulation,[1]; at 10 µM,0.7% (inactive)
same,nuclear beta-catenin stimulation,"[1]; stimulation, at 2 µM",0.9%
same,insulin secretion stimulation,[2],4.4% (inactive)
same,viability decrease,[3],2.2% (inactive)
same,tube area decrease,[4],-6.9% (inactive)
same,GLP1 secretion stimulation,[5],0.6% (inactive)
same,inhibition of viability,[6],-2.7% (inactive)
same,viability decrease (inhibition),[7],1.1% (inactive)
same,viability decrease (inhibition),[8],-45.2% (inactive)
same,remaining activity,[9],121% (inactive)
same,outcome,[12],inactive
same,outcome,[14],inactive
same,fold change,[10]; [17],0.967 (inactive)
same,fold change,[10]; [18],0.749
same,cell count,[10]; [19],8780
same,cell count,[10]; [20],9070
same,z-score,[11],-0.335 (inactive)
C[N+](C)(C)CC[N+]1(C)Cc2c(Cl)c(Cl)c(Cl)c(Cl)c2C1,nuclear beta-catenin stimulation,[1]; at 10 µM,4.4% (inactive)
same,nuclear beta-catenin stimulation,"[1]; stimulation, at 2 µM",2.6%
same,insulin secretion stimulation,[2],-0.5% (inactive)
same,viability decrease,[3],-1% (inactive)
same,tube area decrease,[4],7.3% (inactive)
same,GLP1 secretion stimulation,[5],2.6% (inactive)
same,inhibition of viability,[6],-4.53% (inactive)
same,viability decrease (inhibition),[7],2.9% (inactive)
same,viability decrease (inhibition),[8],-10.2% (inactive)
same,remaining activity,[9],115% (inactive)
same,fold change,[10]; [17],0.88 (inactive)
same,fold change,[10]; [18],1.79
same,cell count,[10]; [19],9090
same,cell count,[10]; [20],10300
same,z-score,[11],0.045 (inactive)
O=C1c2ccccc2S(=O)(=O)N1CCCCN1CCN(c2ncccn2)CC1,nuclear beta-catenin stimulation,[1]; at 10 µM,-1.2% (inactive)
same,nuclear beta-catenin stimulation,"[1]; stimulation, at 2 µM",1.3%
same,insulin secretion stimulation,[2],3.3% (inactive)
same,viability decrease,[3],-7% (inactive)
same,tube area decrease,[4],4.9% (inactive)
same,GLP1 secretion stimulation,[5],-1.9% (inactive)
same,inhibition of viability,[6],7.2% (inactive)
same,viability decrease (inhibition),[7],-2.4% (active)
same,viability decrease (inhibition),[8],-2.8% (inactive)
same,remaining activity,[9],111% (inactive)
same,fold change,[10]; [17],0.855 (inactive)
same,fold change,[10]; [18],1.78
same,cell count,[10]; [19],8330
same,cell count,[10]; [20],9750
same,z-score,[16]; [21],-0.295 (inactive)
same,z-score,[16]; [22],-0.0604
same,z-score,[11],0.135 (inactive)
Cc1ccc(=O)n(-c2ccccc2)c1,nuclear beta-catenin stimulation,[1]; at 10 µM,2.8% (inactive)
same,nuclear beta-catenin stimulation,"[1]; stimulation, at 2 µM",0.6%
same,insulin secretion stimulation,[2],-1.2% (inactive)
same,viability decrease,[3],-0.3% (inactive)
same,tube area decrease,[4],13.3% (inactive)
same,GLP1 secretion stimulation,[5],-2% (inactive)
same,inhibition of viability,[6],-4.6% (inactive)
same,viability decrease (inhibition),[7],39.2% (inactive)
same,viability decrease (inhibition),[8],12.8% (inactive)
same,remaining activity,[9],120% (inactive)
same,fold change,[10]; [17],1.05 (inactive) and 0.91 (inactive) and 0.937 (inactive)
same,fold change,[10]; [18],1.33 and 1.82 and 0.797
same,cell count,[10]; [19],11000 and 8480 and 9430
same,cell count,[10]; [20],10500 and 9310 and 10100
same,z-score,[16]; [21],-0.113 (inactive)
same,z-score,[16]; [22],-0.414
same,z-score,[11],0.38 (inactive) and -0.08 (inactive)
COCC(=O)O[C@]1(CCN(C)CCCc2nc3ccccc3[nH]2)CCc2cc(F)ccc2[C@@H]1C(C)C,nuclear beta-catenin stimulation,[1]; at 10 µM,14.4% (inactive)
same,nuclear beta-catenin stimulation,"[1]; stimulation, at 2 µM",-2.2%
same,insulin secretion stimulation,[2],3.5% (inactive)
same,viability decrease,[3],107% (active)
same,tube area decrease,[4],67.6% (active)
same,GLP1 secretion stimulation,[5],20.1% (active)
same,inhibition of viability,[6],110% (active)
same,viability decrease (inhibition),[7],130% (active)
same,viability decrease (inhibition),[8],101% (active)
same,remaining activity,[9],86.1% (inactive)
same,fold change,[10]; [17],0.582 (active) and 1.03 (inactive)
same,fold change,[10]; [18],0.681 and 1.08
same,cell count,[10]; [19],108 and 550
same,cell count,[10]; [20],186 and 534
same,z-score,[11],-1.29 (inactive) and -0.675 (inactive)
